PKM2 activator: PKM2 (human) enzyme activation | Potency, µM (titrated, usually from 57.5 µM), inactives show top-dose activation, most hits filed as activators | P14618 | purified PKM2, Kinase-Glo ATP luminescence, activation; response scale: 0% is enzyme alone, no compound | hit rate 0.34% among 260,000 | AID 1631; also: potency is read from the fitted curve at half-maximal effect; % is scaled to controls: 0 for no effect and ±100 for the full control effect; nearly all actives have a fitted effect of over 55% in size
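hPK-M2, >95% pure; 0.1 mM ADP / 0.5 mM PEP final; imidazole pH7.2 buffer w/ 7 mM MgCl2, 50 mM KCl; 1 h RT; Kinase-Glo lum. Intermediate enzyme activity for dual inhibitor/activator qHTS.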
ClpP mod: qHTS Assay for Activators of ClpP. purified B. subtilis ClpP, FRET peptide cleavage, 20 min. AID 651965, 2013. Potency, µM (doses to about 57.5 µM), without a hit: at the highest dose activity change, negative = active. hit rate 1.9% among 340,000; active = well fitted falling curve with a large enough effect; inconclusive = small, poorly fitted or top-dose-only effect; inactive = no such curve, though single readings can be large or run the other way; also: potency is read from the fitted curve at half-maximal effect; the source files actives as falling curves though it sought activators and does not explain the sign; nearly all actives have a fitted effect of over 65% in size
Target sequence (P80244 whole entry, looked up): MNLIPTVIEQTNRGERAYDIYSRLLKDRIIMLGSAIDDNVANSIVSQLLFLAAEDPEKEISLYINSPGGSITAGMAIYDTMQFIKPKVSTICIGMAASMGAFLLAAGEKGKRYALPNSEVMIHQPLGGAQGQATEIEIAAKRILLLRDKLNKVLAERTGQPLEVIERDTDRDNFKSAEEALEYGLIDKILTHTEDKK
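Buffer: 100 mM Tris/HCl pH8, 100 mM KCl, 0.05% low protease BSA, 2.5% glycerol, 0.01% Tween-20. ClpP 10 microg/mL final; 20 min RT; delta FRET normalized to ADEP and DMSO controls.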
IL-2 act: activators of IL-2; AID 652025; IL-2 activation reporter assay, cell-based qHTS; stimulated with anti-CD3/CD4/CD28 beads; in transgenic mouse T cells; hit rate 0.065% among 360,000; activation, % (series mostly up to about 46 µM); in the data active = activation above about 50%; inconclusive = mostly about 30% to 49%; also: 0% is about no effect
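Readout: EGFP and DsRed signals by fluorescent plate cytometry. Unstimulated transgenic mouse T cells received compound 60 min before antibody-bead stimulation, then incubated 18 h at 37 degrees C.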
NPSR antag: antagonists of human neuropeptide S receptor cAMP signaling | CHO-NPSR cells, cAMP TR-FRET, antagonist mode | Potency, µM (series often up to 38.3 µM), without a hit: top-dose activity change, negative = inhibition, hits mostly inhibitors | hit rate 1% among 220,000 | AID 1461; also: potency is read from the fitted curve at half-maximal effect; % is scaled to controls: 0 for no effect and ±100 for the full control effect; nearly all actives have a fitted effect of over 50% in size
Target sequence (Q6W5P4 whole entry, looked up): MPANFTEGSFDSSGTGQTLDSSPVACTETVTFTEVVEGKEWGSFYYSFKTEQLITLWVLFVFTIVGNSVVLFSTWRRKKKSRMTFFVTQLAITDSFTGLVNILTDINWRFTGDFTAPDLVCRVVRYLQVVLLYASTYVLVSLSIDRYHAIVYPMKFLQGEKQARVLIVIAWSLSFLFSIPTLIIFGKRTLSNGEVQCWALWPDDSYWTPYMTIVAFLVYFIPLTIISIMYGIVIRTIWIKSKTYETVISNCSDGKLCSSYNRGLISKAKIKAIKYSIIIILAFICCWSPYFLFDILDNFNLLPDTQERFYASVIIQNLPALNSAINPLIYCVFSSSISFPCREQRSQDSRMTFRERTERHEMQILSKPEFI
* = called active by the depositor; ? = inconclusive; . = not tested or not shown; [ ] = another dose, or the depositor's remark. A selection: hits, their analogues and other compounds. The true share with any hit is near 2%. Unless noted, calls follow the shape of the dose curve; as a rule, active = well fitted curve in the direction sought with a large enough effect; inconclusive = small, poorly fitted or top-dose-only effect, or another doubt; inactive = no such curve, though single readings can be large; an effect the other way counts as inactive or inconclusive.

SMILES | PKM2 activator | ClpP mod | IL-2 act | NPSR antag
O=[N+]([O-])c1cc(/C=N\Nc2nccs2)ccc1O | 13.8% | . | . | 2.51µM*
Cc1ccc(-c2csc3ncnc(Oc4ccc5c(C)cc(=O)oc5c4)c23)cc1 | -18.1% | 28.2µM* | -1.5 | -26.2%
CCCCCCC[C@H](N)[C@H](O)C(=O)N(C)[C@@H](CCS(C)=O)C(=O)N[C@@H](Cc1ccc(O)cc1)C(=O)N[C@@H](Cc1ccc(O)cc1)C(=O)O (stereo partly specified) | 7.0% | -1.6% | -2.2 | 9.2%
O=C(COC(=O)c1n[nH]c2ccccc12)NC(=O)NCc1ccco1 | -2.8% | 31.6µM* | -1.8 | -17.0%[46.1 µM]
COCCN1C2=C(C(=O)CC(C)(C)C2)C(c2ccc(OC)c(OC)c2)C2=C1CC(C)(C)CC2=O | -6.7% | 10µM* | -0.7 | .
Cc1cc(C)n(CCNC(=O)C2CCC(=O)N(CCc3cccc(F)c3)C2)n1 (stereo unspecified) | -3.7% | 1.9% | 4.6 | .
COc1ccc(OC)c(NC(=O)c2c(NC(=O)CNCc3ccco3)sc3c2CCC3)c1 | 2.4% | 15.8µM* | 0.6 | ?
COc1ccc(N2C(=O)CC(Sc3nnnn3-c3ccc(F)cc3)C2=O)cc1 (stereo unspecified) | 28.2µM* | . | -0.8 | -20.8%
O=C(N/N=C/c1ccncc1)c1cc2c(ccc3ccccc32)o1 | 0.5% | ? | 0.2 | -6.6%[46.1 µM]
CCc1ccccc1NC(=O)CN1CCN(C(=O)C(C)NC(=O)c2ccc(Cl)cc2)CC1 (stereo unspecified) | . | 15.8µM* | -2.6 | .
CCOC(=O)c1c(NC(=O)CC2Nc3ccccc3NC2=O)sc(C)c1C (stereo unspecified) | -2.6% | -1.4% | 157.7* | -10.5%
C=C[C@@H]1c2c(F)cccc2N(S(=O)(=O)c2ccc(C)cc2)[C@H](c2ccc(C(=O)OC)cc2)C1(C#N)C#N | . | -2.1% | -0.2 | .
COc1cccc2cc(-c3nc(-c4ccccc4)c(C)s3)c(=O)oc12 | . | -3.9% | . | .
CC(C)CCN1CCN(Cc2cnc(-c3ccccc3)s2)CC1CCO (stereo unspecified) | 0.9% | . | -1.5 | -5.1%
Cc1cccc2c(=O)n3c(cc12)-c1[nH]c2ccccc2c1CC3 | . | 14.1µM* | ? | .
CCn1c(C(=O)NCc2cccc(Br)c2)cc2oc3ccccc3c21 | . | 4.2% | . | .
CSc1n[nH]c2nc3c(c(=O)n12)C1(CCCC1)Cc1ccccc1-3 | -9.4% | 28.2µM* | 2.4 | -12.8%
CCOC(=O)c1sc(-c2cccs2)nc1C | -4.1% | 12.6% | 0.2 | 0.2%
NC(=O)c1sc2nc(N3CCOCC3)c3c(c2c1N)CCCC3 | -2.8% | 15.8µM* | -0.6 | 4.9%[46.1 µM]
CCOc1ccc(CCNC(=O)CCc2c(C)nc3cc(-c4ccccc4OC)nn3c2C)cc1 | . | 4.0% | . | .
CCCCC(=O)Nc1c(O)c2ccccc2[nH]c1=O | -15.4% | ? | -3.2 | -7.1%[46.1 µM]
CCOC(=O)c1cc2c(=O)n3ccccc3nc2n(CCCOC)c1=NC(C)=O | -2.8% | 35.5µM* | -1.8 | -6.8%[46.1 µM]
COc1ccc(/C=C2\SC(=S)N(CCCCCC(=O)Nc3cc(C)on3)C2=O)cc1OC | 1.3% | -1.4% | 80.5* | .
CCOC(=O)N(C)c1ccc(C(O)(C(F)(F)F)C(F)(F)F)cc1 | 17.3% | 31.6µM* | -1.2 | 2.2%[46.1 µM]
C/C=C(\C)C(=O)NCCN1C2=NC[C@H](Cc3ccc(O)cc3)N2C[C@H]1Cc1ccc(O)cc1 | -0.5% | 2.7% | 0.3 | -7.6%
SMILES | PKM2 activator | ClpP mod | IL-2 act | NPSR antag
CCCCC1OC23CCCCC2C(C#N)(C(=N)O3)C1(C#N)C#N (stereo unspecified) | 2.3% | ? | 1.2 | -14.5%[46.1 µM]
Cc1ccc(C(=O)NNC(=O)c2ccc(NS(=O)(=O)c3cccs3)cc2)o1 | . | -0.3% | 0.3 | .
Cc1cc(Cl)ccc1NC(=O)C(=O)N/N=C/c1ccc2c(c1)OCO2 | 3.9% | . | -0.1 | .
CN(C)CCNC(=O)c1ccc(Cn2c(SCc3ccc(F)cc3)nc3cccnc32)cc1 | . | 4.4% | . | .
O=C(CSc1nc2ccc(Cl)cc2[nH]1)NC1CCCc2ccccc21 (stereo unspecified) | -2.2% | . | -0.5 | -3.4%
COc1ccc(-c2ccc(C#N)c(OC)n2)cc1 | 0.0% | . | 0.6 | -7.2%
Cc1c(Cl)cccc1NC(CC(=O)c1ccccc1)C(=O)O (stereo unspecified) | ? | 25.1µM* | -1.3 | -15.0%
O=C(Nc1ccc(OCCO)cc1)c1csc([C@@H]2C[C@H](O)[C@@H](CO)O2)n1 | . | 0.7% | -0.3 | .
O=C(CCS(=O)(=O)c1ccccc1)Nc1ccc(-c2nc3ccccc3s2)cc1 | ? | . | -3.3 | -7.4%[46.1 µM]
Cc1nn(C)cc1C(C)NC(=O)c1cc(COc2cccc3cnccc23)on1 (stereo unspecified) | 0.7% | 15.8µM* | -4.5 | .
COc1ccc(-n2c(N)c(C(=O)NCC3CCCO3)c3nc4ccccc4nc32)c(OC)c1 (stereo unspecified) | -1.6% | 31.6µM* | -0.8 | ?
Cc1[nH]c2ccc(F)cc2c1CCN(Cc1cccnc1)C(=S)Nc1ccc(F)cc1 | -12.5% | -0.4% | 0.3 | 10µM*
O=C(NCC1CCCO1)c1coc2nc3ccccc3nc12 (stereo unspecified) | -4.0% | 19.4% | 0.5 | -3.5%[46.1 µM]
N#Cc1ccc(OCC(O)CS(=O)(=O)c2ccc(F)cc2)cc1 (stereo unspecified) | -7.4% | 3.0% | -4.0 | 4.0%
CCOc1ccc(NC(=O)CN(C)c2ccc(S(=O)(=O)N(C(C)C)C(C)C)cn2)cc1OCC | -1.3% | -4.1% | 0.6 | -16.1%[46.1 µM]
Cc1ccc(-c2cc(C(F)F)nc(NCc3cccnc3)n2)cc1 | -8.5% | 14.1µM* | -3.0 | -25.5%
COc1cccc(-c2nn(C)c3sc(C(=O)NCc4ccco4)cc23)c1 | 9.6% | 22.4µM* | -1.5 | ?
O=C(CCc1ccc(S(=O)(=O)NCCc2ccccc2)cc1)NCc1ccc2c(c1)OCO2 | 0.7% | -0.1% | 1.3 | -18.6%[46.1 µM]
Cn1c(=O)c([N+](=O)[O-])c(-n2ccnc2)c2ccccc21 | 14.9% | -1.1% | -6.2 | -22.5%
O=C(NCc1nnnn1-c1ccc(Cl)cc1)c1ccc(Br)o1 | . | 15.8µM* | 1.0 | .
Fc1ccc(C(c2nnc(-c3ccccc3)o2)N2CCN(c3ccccc3)CC2)c(Cl)c1 (stereo unspecified) | . | -2.4% | . | .
Cc1ccccc1COc1ccc(/C=N/NC(=O)c2nnn(-c3nonc3N)c2CN2CCC(C)CC2)cc1 | . | -8.2% | -2.8 | .
Cc1ccc(NS(=O)(=O)c2ccc3c(c2)CC(=O)N3)cc1C | 14.1µM* | 5.2% | 1.0 | .
O=c1c2ccccc2sn1-c1ccc(S(=O)(=O)N2CCCCC2)cc1 | . | -1.2% | -0.8 | .
CCc1cccc(NS(=O)(=O)c2ccc3c(c2)CCC(=O)N3)c1 | 2.82µM* | . | 0.6 | -2.3%
SMILES | PKM2 activator | ClpP mod | IL-2 act | NPSR antag
COc1ccc(-n2c(C(C)n3nc(C)c([N+](=O)[O-])c3C)n[nH]c2=S)cc1 (stereo unspecified) | -3.4% | 0.9% | -1.4 | 9.7%
NS(=O)(=O)c1ccc(NCC2COc3ccccc3O2)c([N+](=O)[O-])c1 (stereo unspecified) | 20µM* | . | 0.2 | -5.6%
O=C(O)c1cc(NCc2cccs2)ccc1N1CCOCC1 | 1.1% | -2.1% | -2.5 | -5.6%[46.1 µM]
COc1ccc(-c2nc3c(c(=O)[nH]c(=O)n3Cc3ccccc3)n2C)cc1 | -20.5% | 35.5µM* | 0.2 | ?
CCOC(=O)C(C(=O)OCC)c1cc(Br)c2noc3c2c1C(=O)c1ccccc1-3 | -7.1% | -0.4% | 1.9 | 3.98µM*
Cc1ccc(N2CCN(C(=O)c3cnc(N4CCCCC4)c4ccccc34)CC2)c(C)c1 | . | 35.5µM* | . | .
COc1ccc(/C=C(\C#N)c2nc(-c3cc4c(ccc5ccccc54)oc3=O)cs2)cc1O | . | 4.9% | . | .

Screening data deposited in PubChem BioAssay by National Center for Advancing Translational Sciences (NCATS).
